Measurements: ChEMBL document CHEMBL1961873, “Compounds: GSK PKIS; Assays: Nanosyn kinase panel” (2012)

Assays:
[1] = target: Calcium/calmodulin-dependent protein kinase type II subunit alpha (Homo sapiens) (UniProt Q9UQM7); settings: at 1 µM;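 note: reported value is a mean percent inhibition of CAMK2A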
[2] = target: Calcium/calmodulin-dependent protein kinase type II subunit delta (Homo sapiens) (UniProt Q13557); settings: at 0.1 µM
[3] = target: Calcium/calmodulin-dependent protein kinase type II subunit delta (Homo sapiens) (UniProt Q13557); settings: at 1 µM
[4] = target: T1, Calcium/calmodulin-dependent protein kinase type IV (Homo sapiens) (UniProt Q16566); settings: at 0.1 µM
T1 sequence (whole entry): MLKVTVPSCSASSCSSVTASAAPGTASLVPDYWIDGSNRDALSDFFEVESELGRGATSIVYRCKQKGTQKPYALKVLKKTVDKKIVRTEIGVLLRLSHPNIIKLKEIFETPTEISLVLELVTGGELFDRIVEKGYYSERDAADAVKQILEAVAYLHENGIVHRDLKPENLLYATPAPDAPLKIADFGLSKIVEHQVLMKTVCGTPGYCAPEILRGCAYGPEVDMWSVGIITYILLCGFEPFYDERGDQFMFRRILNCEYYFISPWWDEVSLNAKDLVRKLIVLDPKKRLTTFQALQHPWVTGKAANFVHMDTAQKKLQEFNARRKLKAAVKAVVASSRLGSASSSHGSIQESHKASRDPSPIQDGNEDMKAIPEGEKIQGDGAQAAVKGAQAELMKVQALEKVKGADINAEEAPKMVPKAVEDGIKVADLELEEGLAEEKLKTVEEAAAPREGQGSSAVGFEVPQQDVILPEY

[5] = target: T1, Calcium/calmodulin-dependent protein kinase type IV (Homo sapiens); settings: at 1 µM
[6] = target: T2, Serine/threonine-protein kinase Chk1 (Homo sapiens) (UniProt O14757); settings: at 0.1 µM
T2 sequence (whole entry): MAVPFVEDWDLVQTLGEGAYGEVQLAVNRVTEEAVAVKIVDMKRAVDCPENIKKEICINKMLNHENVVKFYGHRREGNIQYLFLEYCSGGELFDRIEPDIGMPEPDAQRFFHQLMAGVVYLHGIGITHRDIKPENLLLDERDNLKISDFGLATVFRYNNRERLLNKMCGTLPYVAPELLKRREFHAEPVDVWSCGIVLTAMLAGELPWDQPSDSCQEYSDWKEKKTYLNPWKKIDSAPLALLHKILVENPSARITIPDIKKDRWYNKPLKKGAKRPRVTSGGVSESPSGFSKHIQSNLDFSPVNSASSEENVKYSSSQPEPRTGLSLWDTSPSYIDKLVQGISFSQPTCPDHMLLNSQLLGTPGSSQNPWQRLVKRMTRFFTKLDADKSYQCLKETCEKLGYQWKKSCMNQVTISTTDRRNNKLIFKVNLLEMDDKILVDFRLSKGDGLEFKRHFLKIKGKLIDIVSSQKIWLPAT

[7] = target: T2, Serine/threonine-protein kinase Chk1 (Homo sapiens); settings: at 1 µM
[8] = target: Serine/threonine-protein kinase Chk2 (Homo sapiens) (UniProt O96017); settings: at 0.1 µM
Sequence of Serine/threonine-protein kinase Chk2 (Homo sapiens) (O96017 whole entry): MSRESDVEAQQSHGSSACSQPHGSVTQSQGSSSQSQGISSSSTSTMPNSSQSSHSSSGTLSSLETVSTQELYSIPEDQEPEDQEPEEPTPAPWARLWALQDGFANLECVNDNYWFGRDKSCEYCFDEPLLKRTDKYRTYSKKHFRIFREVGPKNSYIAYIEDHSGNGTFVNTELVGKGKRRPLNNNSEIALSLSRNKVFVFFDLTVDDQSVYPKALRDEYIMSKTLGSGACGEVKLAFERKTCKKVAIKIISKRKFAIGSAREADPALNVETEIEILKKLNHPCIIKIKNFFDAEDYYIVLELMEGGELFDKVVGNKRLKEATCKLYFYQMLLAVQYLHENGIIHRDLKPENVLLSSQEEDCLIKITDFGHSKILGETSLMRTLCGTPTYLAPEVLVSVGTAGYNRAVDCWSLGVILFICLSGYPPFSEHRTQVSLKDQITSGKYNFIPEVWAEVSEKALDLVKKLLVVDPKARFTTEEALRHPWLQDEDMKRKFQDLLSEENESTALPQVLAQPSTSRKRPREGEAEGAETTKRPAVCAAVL

[9] = target: Serine/threonine-protein kinase Chk2 (Homo sapiens) (UniProt O96017); settings: at 1 µM
[10] = target: Death-associated protein kinase 1 (Homo sapiens) (UniProt P53355); settings: at 0.1 µM
Sequence of Death-associated protein kinase 1 (Homo sapiens) (P53355 whole entry, looked up): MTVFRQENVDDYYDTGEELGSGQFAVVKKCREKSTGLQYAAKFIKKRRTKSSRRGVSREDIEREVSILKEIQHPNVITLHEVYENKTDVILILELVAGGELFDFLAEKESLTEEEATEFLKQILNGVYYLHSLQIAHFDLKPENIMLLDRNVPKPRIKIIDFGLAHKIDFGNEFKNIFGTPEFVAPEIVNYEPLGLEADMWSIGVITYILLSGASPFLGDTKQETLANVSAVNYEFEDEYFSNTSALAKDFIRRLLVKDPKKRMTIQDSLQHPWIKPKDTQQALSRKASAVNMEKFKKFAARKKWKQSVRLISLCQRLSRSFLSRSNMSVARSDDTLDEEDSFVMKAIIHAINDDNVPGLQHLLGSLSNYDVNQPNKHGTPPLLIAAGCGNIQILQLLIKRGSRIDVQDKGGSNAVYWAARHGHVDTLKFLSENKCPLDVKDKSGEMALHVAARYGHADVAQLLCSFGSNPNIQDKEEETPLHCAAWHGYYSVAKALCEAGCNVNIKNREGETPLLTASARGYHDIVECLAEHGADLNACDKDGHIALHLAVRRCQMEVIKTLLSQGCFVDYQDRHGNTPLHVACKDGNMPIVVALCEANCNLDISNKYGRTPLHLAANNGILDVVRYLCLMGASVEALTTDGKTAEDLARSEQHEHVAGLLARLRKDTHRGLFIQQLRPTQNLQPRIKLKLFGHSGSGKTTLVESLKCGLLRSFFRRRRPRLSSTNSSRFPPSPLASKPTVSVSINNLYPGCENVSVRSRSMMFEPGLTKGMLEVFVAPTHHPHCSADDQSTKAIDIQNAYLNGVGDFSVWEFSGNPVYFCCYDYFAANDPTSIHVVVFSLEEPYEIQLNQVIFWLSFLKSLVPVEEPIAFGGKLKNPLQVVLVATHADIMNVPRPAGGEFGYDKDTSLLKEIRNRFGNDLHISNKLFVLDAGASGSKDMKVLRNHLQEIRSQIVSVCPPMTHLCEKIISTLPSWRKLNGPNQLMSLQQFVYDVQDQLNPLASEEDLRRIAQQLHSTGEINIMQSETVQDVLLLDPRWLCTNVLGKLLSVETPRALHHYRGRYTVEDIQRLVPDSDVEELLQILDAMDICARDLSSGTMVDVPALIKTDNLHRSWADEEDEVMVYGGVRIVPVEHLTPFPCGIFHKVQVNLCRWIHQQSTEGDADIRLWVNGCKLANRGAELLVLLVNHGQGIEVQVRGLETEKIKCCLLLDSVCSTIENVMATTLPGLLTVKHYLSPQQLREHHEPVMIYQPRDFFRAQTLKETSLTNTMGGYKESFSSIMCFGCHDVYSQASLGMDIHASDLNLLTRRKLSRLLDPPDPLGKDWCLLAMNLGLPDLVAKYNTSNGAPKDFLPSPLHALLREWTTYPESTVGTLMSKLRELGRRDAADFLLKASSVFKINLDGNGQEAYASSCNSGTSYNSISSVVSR

[11] = target: Death-associated protein kinase 1 (Homo sapiens) (UniProt P53355); settings: at 1 µM
[12] = target: T3, Serine/threonine-protein kinase DCLK2 (Homo sapiens) (UniProt Q8N568); settings: at 0.1 µM
T3 sequence (whole entry): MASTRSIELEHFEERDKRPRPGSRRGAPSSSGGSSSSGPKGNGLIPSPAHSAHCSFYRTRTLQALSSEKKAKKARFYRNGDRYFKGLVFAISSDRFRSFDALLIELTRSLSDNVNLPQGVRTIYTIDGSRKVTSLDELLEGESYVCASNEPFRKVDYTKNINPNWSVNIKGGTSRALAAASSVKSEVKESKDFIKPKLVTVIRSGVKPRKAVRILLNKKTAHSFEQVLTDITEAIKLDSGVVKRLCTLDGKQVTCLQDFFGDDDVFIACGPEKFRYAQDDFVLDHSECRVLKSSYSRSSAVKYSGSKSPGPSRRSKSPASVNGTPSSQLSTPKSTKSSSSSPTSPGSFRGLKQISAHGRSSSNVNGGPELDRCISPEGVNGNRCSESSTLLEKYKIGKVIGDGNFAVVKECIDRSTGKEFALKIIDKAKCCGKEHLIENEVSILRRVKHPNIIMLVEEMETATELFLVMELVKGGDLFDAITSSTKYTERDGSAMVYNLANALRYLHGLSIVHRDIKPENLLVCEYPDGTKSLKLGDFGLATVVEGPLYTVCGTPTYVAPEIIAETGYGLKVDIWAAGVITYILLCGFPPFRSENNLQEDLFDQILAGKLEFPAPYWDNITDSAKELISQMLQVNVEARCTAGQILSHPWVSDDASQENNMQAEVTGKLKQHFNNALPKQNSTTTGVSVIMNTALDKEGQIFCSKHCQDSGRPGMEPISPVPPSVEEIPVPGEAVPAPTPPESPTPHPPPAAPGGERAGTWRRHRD

[13] = target: T3, Serine/threonine-protein kinase DCLK2 (Homo sapiens); settings: at 1 µM
[14] = target: MAP kinase-activated protein kinase 2 (Homo sapiens) (UniProt P49137); settings: at 0.1 µM
Sequence of MAP kinase-activated protein kinase 2 (Homo sapiens) (P49137 whole entry, looked up): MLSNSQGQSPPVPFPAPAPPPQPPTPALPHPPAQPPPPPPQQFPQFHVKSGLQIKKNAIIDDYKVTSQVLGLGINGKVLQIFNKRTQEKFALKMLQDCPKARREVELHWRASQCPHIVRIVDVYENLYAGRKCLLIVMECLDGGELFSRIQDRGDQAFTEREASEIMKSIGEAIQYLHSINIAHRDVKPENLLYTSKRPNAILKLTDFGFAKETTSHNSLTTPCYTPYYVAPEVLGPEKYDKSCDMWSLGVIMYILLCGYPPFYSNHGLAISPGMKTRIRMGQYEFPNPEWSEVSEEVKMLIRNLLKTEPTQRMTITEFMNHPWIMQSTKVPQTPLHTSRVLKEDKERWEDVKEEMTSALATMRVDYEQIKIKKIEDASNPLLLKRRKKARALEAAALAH

[15] = target: MAP kinase-activated protein kinase 2 (Homo sapiens) (UniProt P49137); settings: at 1 µM
[16] = target: MAP kinase-activated protein kinase 3 (Homo sapiens) (UniProt Q16644); settings: at 0.1 µM
Sequence of MAP kinase-activated protein kinase 3 (Homo sapiens) (Q16644 whole entry, looked up): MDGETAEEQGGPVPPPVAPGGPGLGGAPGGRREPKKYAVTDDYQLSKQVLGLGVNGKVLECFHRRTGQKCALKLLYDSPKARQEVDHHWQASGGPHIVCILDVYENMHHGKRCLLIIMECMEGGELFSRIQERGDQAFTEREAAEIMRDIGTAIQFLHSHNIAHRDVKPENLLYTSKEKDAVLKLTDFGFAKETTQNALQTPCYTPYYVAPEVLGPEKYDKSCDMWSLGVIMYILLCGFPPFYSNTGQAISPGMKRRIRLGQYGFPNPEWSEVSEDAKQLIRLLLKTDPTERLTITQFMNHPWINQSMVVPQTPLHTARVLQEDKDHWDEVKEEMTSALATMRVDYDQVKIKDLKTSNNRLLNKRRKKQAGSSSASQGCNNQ

[17] = target: MAP kinase-activated protein kinase 3 (Homo sapiens) (UniProt Q16644); settings: at 1 µM
[18] = target: Serine/threonine-protein kinase MARK1 (Homo sapiens) (UniProt Q9P0L2); settings: at 0.1 µM
Sequence of Serine/threonine-protein kinase MARK1 (Homo sapiens) (Q9P0L2 whole entry, looked up): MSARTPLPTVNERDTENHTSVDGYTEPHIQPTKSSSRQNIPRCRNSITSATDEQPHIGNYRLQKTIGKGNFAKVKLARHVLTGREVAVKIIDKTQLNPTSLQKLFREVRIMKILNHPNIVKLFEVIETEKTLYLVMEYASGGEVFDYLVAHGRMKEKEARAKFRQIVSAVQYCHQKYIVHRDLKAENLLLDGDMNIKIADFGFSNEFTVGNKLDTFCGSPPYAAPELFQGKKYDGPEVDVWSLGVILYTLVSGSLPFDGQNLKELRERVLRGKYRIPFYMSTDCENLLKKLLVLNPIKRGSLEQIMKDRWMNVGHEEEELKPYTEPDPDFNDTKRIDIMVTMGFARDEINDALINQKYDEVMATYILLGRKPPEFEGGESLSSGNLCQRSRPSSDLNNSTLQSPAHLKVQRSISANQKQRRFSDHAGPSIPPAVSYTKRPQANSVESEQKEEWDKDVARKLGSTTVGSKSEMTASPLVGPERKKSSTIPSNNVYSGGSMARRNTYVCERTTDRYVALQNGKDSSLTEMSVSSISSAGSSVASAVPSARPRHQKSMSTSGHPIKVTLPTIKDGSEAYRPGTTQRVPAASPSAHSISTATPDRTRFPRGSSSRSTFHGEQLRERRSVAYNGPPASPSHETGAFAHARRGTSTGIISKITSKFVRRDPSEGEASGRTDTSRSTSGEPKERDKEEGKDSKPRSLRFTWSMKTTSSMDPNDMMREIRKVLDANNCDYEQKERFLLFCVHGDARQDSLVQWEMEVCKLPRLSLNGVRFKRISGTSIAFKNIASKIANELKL

[19] = target: Serine/threonine-protein kinase MARK1 (Homo sapiens) (UniProt Q9P0L2); settings: at 1 µM
[20] = target: MAP/microtubule affinity-regulating kinase 3 (Homo sapiens) (UniProt P27448); settings: at 0.1 µM;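 note: mean percent inhibition of MARK3 kinase activity, measured within the GSK PKIS screening panel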
Sequence of MAP/microtubule affinity-regulating kinase 3 (Homo sapiens) (P27448 whole entry, looked up): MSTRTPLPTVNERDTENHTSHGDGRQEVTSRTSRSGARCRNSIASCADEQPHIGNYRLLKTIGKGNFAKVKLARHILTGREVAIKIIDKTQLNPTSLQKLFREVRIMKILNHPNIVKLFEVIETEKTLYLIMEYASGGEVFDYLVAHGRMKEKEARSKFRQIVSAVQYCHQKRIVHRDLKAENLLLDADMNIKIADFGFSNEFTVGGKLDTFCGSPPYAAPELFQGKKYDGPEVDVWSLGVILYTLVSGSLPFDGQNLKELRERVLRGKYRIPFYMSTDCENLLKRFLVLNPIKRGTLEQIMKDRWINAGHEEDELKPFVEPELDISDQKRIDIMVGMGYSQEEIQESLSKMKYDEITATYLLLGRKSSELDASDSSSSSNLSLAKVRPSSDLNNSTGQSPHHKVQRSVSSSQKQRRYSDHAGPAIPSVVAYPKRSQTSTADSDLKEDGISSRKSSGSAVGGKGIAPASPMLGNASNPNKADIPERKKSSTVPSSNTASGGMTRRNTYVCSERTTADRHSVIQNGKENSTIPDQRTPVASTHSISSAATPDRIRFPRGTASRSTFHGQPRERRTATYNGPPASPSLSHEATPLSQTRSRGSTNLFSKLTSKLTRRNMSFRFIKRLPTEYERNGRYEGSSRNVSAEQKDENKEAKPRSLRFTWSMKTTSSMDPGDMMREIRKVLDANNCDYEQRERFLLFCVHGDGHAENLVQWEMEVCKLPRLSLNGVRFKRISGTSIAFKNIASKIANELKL

Sequence of Calcium/calmodulin-dependent protein kinase type II subunit delta (Homo sapiens) (Q13557 whole entry): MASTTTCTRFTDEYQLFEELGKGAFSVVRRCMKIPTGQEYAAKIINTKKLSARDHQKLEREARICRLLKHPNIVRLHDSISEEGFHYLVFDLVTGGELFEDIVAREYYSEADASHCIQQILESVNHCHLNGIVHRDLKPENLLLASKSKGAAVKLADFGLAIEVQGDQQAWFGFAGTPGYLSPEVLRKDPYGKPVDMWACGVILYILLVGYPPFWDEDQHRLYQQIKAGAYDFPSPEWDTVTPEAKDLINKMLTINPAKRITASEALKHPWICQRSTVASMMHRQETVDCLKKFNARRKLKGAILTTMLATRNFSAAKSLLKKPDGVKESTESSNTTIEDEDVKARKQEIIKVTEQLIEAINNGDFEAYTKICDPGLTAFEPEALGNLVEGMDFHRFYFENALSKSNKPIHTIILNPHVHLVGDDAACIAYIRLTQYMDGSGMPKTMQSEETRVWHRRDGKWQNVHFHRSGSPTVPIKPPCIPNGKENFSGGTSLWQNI

| SMILES | inhibition [1] [%] | inhibition [2] [%] | inhibition [3] [%] | inhibition [4] [%] | inhibition [5] [%] | inhibition [6] [%] | inhibition [7] [%] | inhibition [8] [%] | inhibition [9] [%] | inhibition [10] [%] | inhibition [11] [%] | inhibition [12] [%] | inhibition [13] [%] | inhibition [14] [%] | inhibition [15] [%] | inhibition [16] [%] | inhibition [17] [%] | inhibition [18] [%] | inhibition [19] [%] | inhibition [20] [%] |
| --- | --- | --- | --- | --- | --- | --- | --- | --- | --- | --- | --- | --- | --- | --- | --- | --- | --- | --- | --- | --- |
| Nc1nonc1-c1nc2cnccc2n1C1CCCCC1 | 0.68 | -1.42 | 4.05 | 1.07 | 1.19 | -0.67 | 1.88 | -2 | -1.47 | -1.34 | -1.97 | -0.3 | 1.52 | -1.18 | -1.08 | -2.2 | -2.76 | 2.89 | 16.5 | 4.04 |
| COc1cc2c(cc1Nc1nc(Nc3ccsc3C(N)=O)c3cc[nH]c3n1)N(C(=O)CN(C)C)CCC2 | -4.91 | 3.02 | 13 | 2.85 | 12.1 | -2.04 | – | 2.31 | 11.8 | 2.17 | 4.14 | -2.25 | 0.34 | -0.32 | -2.2 | 6.83 | 6.01 | 2.48 | 5.99 | 2.11 |
| NC(=O)c1sc(-n2cnc3cc(C(F)(F)F)ccc32)cc1OCc1ccccc1Br | -0.17 | 2.18 | 1.35 | 2.89 | 1.08 | -0.06 | 0.96 | 1.22 | 0.32 | 1.27 | 0 | -1.23 | 2.52 | 0.61 | 0.42 | 1.71 | -0.9 | 1.79 | 1.6 | 1.11 |
| CCn1c(-c2nonc2N)nc2c(C#CC(C)(C)O)nc(O[C@@H](CN)c3ccccc3)cc21 | 1.68 | -0.76 | 14.3 | -0.23 | 4.51 | -3.48 | 31.1 | 2.31 | 26.7 | -0.91 | 2.31 | 6.73 | 18.5 | -0.97 | -1 | -3.02 | -0.47 | 77.2 | 93.1 | 83.3 |
| Cc1cc(-c2ccco2)cc(C)c1/C=C/c1cncc(-c2nn[nH]n2)c1 | -0.97 | -0.09 | 0.35 | 1.45 | 1.06 | -8.36 | -1.92 | -0.74 | -0.4 | 1.92 | 0.04 | -1.22 | 0.25 | 0.52 | 0.01 | 1.42 | 1.25 | 1.07 | 1.26 | -0.4 |
| CCn1c(-c2nonc2N)nc2c(C#CC(C)(C)O)ncc(OC[C@@H]3CCCN3)c21 | -2.05 | 0.64 | 0.35 | 0.16 | -0.65 | -1.63 | 2.95 | 0.37 | 1.08 | 1.35 | 0.89 | -1.55 | 2.93 | -0.56 | -0.71 | -0.39 | -0.82 | 13.8 | 61.1 | 14.9 |
| NS(=O)(=O)c1ccc(-c2ccc3c(NC(=O)C4CC4)n[nH]c3c2)cc1 | 3.21 | 2.57 | 3.65 | 0.18 | 0.35 | 1.61 | 4.16 | 1.56 | 2.29 | 3.27 | 4.32 | 0.37 | 0.39 | 1.09 | 0.96 | 2.61 | 2.69 | 1.75 | 2.18 | 2.65 |
